Assay results as given in the supplement of paper PMC10849652.
Of roughly 7,900 targets only a part is listed; those with a hit were picked by preference. About 0.6% of all pairs of compound and target were hits.

Experiments:
Assay in all cases: log2 fold change, soluble protein after heating vs DMSO (PISA); higher = thermal stabilisation; K562 cells, 10 uM, 30 min; active = over 0.2 and 3.5 SD of the protein, either way, in both replicates (recomputed)
[1] = compound: CS(=O)(=O)c1ccc(-c2cnc(N)c(C(=O)Nc3ccccc3)n2)cc1
Method in brief: (§1)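 Quantification of soluble protein used TMTpro 16plex LC-MS/MS, with channel sums equalised. Samples were the supernatant after 21,000xg for 90 min of pooled aliquots from K562 cells (2×10^6 cells/mL) treated with 10 μM compound for 30 min, heated for 3 min over 48°C-58°C, and extracted in PBS with 0.5% NP-40 at 4°C. Values, from duplicates, describe thermal stability against control samples on a log2 fold-change scale.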

[2] = compound: C[C@@H](Oc1cc(-c2cnn(C3CCNCC3)c2)cnc1N)c1c(Cl)ccc(F)c1Cl [crizotinib]
Method in brief: as §1

[3] = compound: C[C@@H]1COCCN1C2=NC(=NC(=C2)C3(CC3)S(=O)(=O)C)C4=C5C=CNC5=CC=C4
Method in brief: as §1

[4] = compound: C[C@H](C1=CC=C(C=C1)C(=O)NC2=C3C=CNC3=NC=C2)N
Method in brief: as §1

[5] = compound: C[C@H](Nc1ncnc2nc[nH]c12)c1cc2cccc(Cl)c2c(=O)n1-c1ccccc1 [duvelisib]
Method in brief: as §1

[6] = compound: Cc1cc(Nc2cc(CN3CCOCC3)c3nc(C)c(Cc4ccc(Cl)cc4F)n3n2)n[nH]1 [gandotinib]
Method in brief: as §1

[7] = compound: Cc1cc(Nc2cc(N3CCN(C)CC3)nc(Sc3ccc(NC(=O)C4CC4)cc3)n2)n[nH]1 [tozasertib]
Method in brief: as §1

[8] = compound: Cc1cc(SCc2sc(-c3ccc(C(F)(F)F)cc3)nc2C)ccc1OCC(=O)O
Method in brief: as §1

[9] = compound: Cc1ccc(-n2nc(C(C)(C)C)cc2NC(=O)Nc2ccc(OCCN3CCOCC3)c3ccccc23)cc1 [doramapimod]
Method in brief: as §1

[10] = compound: Cc1ccc(C(=O)N(CCCN)[C@@H](c2nc3cc(Cl)ccc3c(=O)n2Cc2ccccc2)C(C)C)cc1 [ispinesib]
Method in brief: as §1

[11] = compound: Cc1ccc(NC(=O)c2ccc(CN3CC[C@H](N(C)C)C3)c(C(F)(F)F)c2)cc1Nc1nccc(-c2cncnc2)n1 [bafetinib]
Method in brief: as §1

[12] = compound: Cc1cccc(CC(=O)N2CCc3c2ccc(-c2cn(C)c4ncnc(N)c24)c3F)n1
Method in brief: as §1

[13] = compound: Cc1cn(-c2cc(NC(=O)c3ccc(C)c(Nc4nccc(-c5cccnc5)n4)c3)cc(C(F)(F)F)c2)cn1 [nilotinib]
Method in brief: as §1

[14] = compound: Cc1nc(Nc2n[nH]c3c2CN(C(=O)N[C@H](CN(C)C)c2ccccc2)C3(C)C)c2sccc2n1
Method in brief: as §1

[15] = compound: Cc1nc(Nc2ncc(C(=O)Nc3c(C)cccc3Cl)s2)cc(N2CCN(CCO)CC2)n1 [dasatinib]
Method in brief: as §1

[16] = compound: Cc1ncc(-c2ccnc(Nc3ccc(S(C)(=O)=O)cc3)n2)n1C(C)C
Method in brief: as §1

[17] = compound: Cn1cc(-c2ccc3c(c2)CCN3C(=O)Cc2cccc(C(F)(F)F)c2)c2c(N)ncnc21
Method in brief: as §1

[18] = compound: Cn1cc(-c2ccc3nnc(C(F)(F)c4ccc5ncccc5c4)n3n2)cn1
Method in brief: as §1

[19] = compound: Cn1cncc1[C@@](N)(c1ccc(Cl)cc1)c1ccc2c(c1)c(-c1cccc(Cl)c1)cc(=O)n2C [tipifarnib]
Method in brief: as §1

[20] = compound: FC(F)(F)c1ccc(/C=C/c2nc(COc3ccc(CCCCn4ccnn4)cc3)co2)cc1 [mubritinib]
Method in brief: as §1

Measured: log2 fold change

HIP1 (UniProt O00291)
inactive: [1] 0.054 | [2] -0.131 | [3] 0.035 | [4] -0.002 | [5] 0.085 | [6] 0.029 | [7] -0.086 | [8] 0.027 | [9] 0 | [10] -0.033 | [11] -0.079 | [12] -0.069 | [13] -0.038 | [14] 0.063 | [15] 0.004 | [16] -0.079 | [17] -0.009 | [18] -0.002 | [19] -0.099 | [20] 0.077

GMEB1 (UniProt Q9Y692)
Sequence of UniProt Q9Y692 (Q9Y692 whole entry, looked up): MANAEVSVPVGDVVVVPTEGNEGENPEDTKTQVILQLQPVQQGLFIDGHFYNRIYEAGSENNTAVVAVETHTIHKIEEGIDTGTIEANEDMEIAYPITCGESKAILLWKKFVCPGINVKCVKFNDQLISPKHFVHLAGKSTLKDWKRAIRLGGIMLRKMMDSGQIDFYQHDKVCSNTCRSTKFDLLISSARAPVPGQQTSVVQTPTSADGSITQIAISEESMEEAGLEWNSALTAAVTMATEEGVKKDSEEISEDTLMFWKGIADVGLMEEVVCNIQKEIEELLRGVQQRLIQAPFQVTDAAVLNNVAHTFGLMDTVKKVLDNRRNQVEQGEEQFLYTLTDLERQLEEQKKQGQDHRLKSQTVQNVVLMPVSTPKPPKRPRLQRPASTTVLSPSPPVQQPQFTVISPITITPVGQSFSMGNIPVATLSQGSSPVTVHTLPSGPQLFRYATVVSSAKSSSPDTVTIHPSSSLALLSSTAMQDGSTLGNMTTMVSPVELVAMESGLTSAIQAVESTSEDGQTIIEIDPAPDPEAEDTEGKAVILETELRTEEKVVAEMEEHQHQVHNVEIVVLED
inactive: [1] -0.036 | [2] 0.02 | [3] 0.04 | [4] -0.045 | [5] 0.025 | [6] -0.11 | [7] 0.03 | [8] 0.049 | [9] -0.038 | [10] 0.01 | [11] -0.12 | [12] -0.048 | [13] -0.04 | [14] -0.036 | [15] -0.06 | [16] 0.001 | [17] 0.019 | [18] 0.044 | [19] -0.204 | [20] -0.03

HNRNPH2 (UniProt P55795)
inactive: [1] 0.029 | [2] -0.171 | [3] 0.096 | [4] -0.023 | [5] 0.054 | [6] 0.06 | [7] 0.113 | [8] 0.177 | [9] -0.024 | [10] -0.159 | [11] 0.056 | [12] 0.006 | [13] -0.09 | [14] -0.231 | [15] -0.061 | [16] -0.103 | [17] -0.021 | [18] 0.041 | [19] -0.236 | [20] -0.115

GGT7 (UniProt Q9UJ14)
inactive: [1] 0.035 | [2] 0.013 | [3] -0.128 | [4] 0.013 | [5] -0.045 | [6] -0.03 | [7] -0.049 | [8] -0.091 | [9] 0.023 | [10] -0.032 | [11] -0.081 | [12] -0.038 | [13] 0.026 | [14] 0.015 | [15] -0.02 | [16] -0.03 | [17] 0.063 | [18] 0.018 | [19] 0.001 | [20] 0.021

GALNT11 (UniProt Q8NCW6)
inactive: [1] 0.039 | [2] 0.04 | [3] 0.112 | [4] 0.018 | [5] 0.039 | [6] 0.045 | [7] 0.027 | [8] -0.061 | [9] 0.045 | [10] -0.163 | [11] -0.055 | [12] -0.089 | [13] -0.047 | [14] -0.068 | [15] -0.022 | [16] 0.076 | [17] 0.069 | [18] -0.031 | [19] 0.102 | [20] 0.088

FNTB (UniProt P49356)
Sequence of UniProt P49356 (P49356 whole entry, looked up): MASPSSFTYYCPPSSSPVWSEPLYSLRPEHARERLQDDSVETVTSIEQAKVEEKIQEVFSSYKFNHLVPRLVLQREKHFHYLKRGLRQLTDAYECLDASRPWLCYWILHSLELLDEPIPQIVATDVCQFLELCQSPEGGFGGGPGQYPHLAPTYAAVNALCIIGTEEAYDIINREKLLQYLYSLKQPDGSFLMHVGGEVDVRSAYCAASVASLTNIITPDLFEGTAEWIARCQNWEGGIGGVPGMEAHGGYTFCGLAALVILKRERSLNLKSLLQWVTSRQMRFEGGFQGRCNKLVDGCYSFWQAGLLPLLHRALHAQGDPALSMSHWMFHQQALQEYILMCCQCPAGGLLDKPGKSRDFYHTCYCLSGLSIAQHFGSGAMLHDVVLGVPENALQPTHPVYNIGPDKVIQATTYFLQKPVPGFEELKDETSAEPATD
inactive: [1] 0.104 | [2] 0.054 | [3] -0.035 | [4] -0.137 | [5] 0.085 | [6] 0.169 | [7] -0.012 | [8] -0.043 | [9] -0.012 | [10] 0.109 | [11] 0.028 | [12] 0.015 | [13] 0.028 | [14] 0.177 | [15] 0.22 | [16] -0.056 | [17] 0.196 | [18] 0.251 | [20] -0.103
active: [19] 0.757

GUSB (UniProt P08236)
Sequence of UniProt P08236 (P08236 whole entry, looked up): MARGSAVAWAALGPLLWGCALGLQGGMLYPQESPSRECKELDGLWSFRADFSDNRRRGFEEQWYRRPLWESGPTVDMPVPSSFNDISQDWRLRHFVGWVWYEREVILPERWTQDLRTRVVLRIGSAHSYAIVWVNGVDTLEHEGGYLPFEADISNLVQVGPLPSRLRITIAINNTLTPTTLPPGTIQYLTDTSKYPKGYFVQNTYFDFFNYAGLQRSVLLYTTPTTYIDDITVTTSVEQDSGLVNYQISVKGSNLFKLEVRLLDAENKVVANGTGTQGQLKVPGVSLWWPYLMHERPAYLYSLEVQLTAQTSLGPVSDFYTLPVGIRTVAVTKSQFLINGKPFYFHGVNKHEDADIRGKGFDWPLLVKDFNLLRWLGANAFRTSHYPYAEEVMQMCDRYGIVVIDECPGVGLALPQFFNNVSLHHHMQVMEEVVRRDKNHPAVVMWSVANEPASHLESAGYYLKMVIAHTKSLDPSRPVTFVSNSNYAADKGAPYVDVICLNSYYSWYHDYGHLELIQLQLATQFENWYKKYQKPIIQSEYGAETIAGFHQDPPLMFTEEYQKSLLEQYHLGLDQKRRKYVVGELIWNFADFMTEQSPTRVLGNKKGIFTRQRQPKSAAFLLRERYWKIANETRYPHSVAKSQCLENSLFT
inactive: [1] 0.053 | [2] 0.004 | [3] -0.018 | [4] 0.063 | [5] 0.066 | [6] 0.051 | [7] 0.006 | [8] -0.039 | [9] 0.042 | [10] -0.03 | [11] 0.016 | [12] -0.013 | [13] 0.218 | [14] -0.115 | [15] 0.053 | [16] 0.117 | [17] -0.059 | [18] -0.007 | [19] 0.16 | [20] -0.136

HNRNPUL1 (UniProt Q9BUJ2)
Sequence of UniProt Q9BUJ2 (Q9BUJ2 whole entry, looked up): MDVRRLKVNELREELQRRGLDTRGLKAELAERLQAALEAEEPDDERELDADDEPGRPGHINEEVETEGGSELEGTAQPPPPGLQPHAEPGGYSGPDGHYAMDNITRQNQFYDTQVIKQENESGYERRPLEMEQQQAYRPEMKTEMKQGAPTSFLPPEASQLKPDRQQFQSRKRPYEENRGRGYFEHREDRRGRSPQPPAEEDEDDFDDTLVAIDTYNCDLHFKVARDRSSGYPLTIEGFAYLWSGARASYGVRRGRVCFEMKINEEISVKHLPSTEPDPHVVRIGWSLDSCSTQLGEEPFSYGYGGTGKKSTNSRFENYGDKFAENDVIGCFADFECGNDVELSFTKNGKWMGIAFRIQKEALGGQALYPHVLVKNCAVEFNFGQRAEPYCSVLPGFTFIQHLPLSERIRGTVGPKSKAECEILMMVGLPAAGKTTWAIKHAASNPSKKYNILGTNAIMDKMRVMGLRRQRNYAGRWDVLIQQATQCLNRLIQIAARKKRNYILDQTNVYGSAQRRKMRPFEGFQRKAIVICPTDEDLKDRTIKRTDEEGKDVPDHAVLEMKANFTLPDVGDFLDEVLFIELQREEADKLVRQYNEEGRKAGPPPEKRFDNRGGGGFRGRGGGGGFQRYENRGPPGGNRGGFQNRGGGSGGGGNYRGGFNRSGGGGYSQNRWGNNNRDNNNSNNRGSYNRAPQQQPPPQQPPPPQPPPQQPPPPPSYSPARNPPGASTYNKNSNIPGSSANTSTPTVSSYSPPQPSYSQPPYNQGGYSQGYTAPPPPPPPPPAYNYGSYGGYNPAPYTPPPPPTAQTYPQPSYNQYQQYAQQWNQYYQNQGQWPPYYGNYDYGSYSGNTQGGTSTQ
active: [20] -0.231
inactive: [1] 0.007 | [2] -0.023 | [3] -0.016 | [4] 0.147 | [5] -0.036 | [6] 0.049 | [7] 0.039 | [8] 0.085 | [9] -0.025 | [10] -0.019 | [11] -0.011 | [12] -0.069 | [13] -0.032 | [14] -0.008 | [15] -0.061 | [16] 0.041 | [17] -0.03 | [18] -0.007 | [19] 0.059

GSK3B isoform 2 (UniProt P49841)
Sequence of UniProt P49841 (P49841 whole entry, looked up): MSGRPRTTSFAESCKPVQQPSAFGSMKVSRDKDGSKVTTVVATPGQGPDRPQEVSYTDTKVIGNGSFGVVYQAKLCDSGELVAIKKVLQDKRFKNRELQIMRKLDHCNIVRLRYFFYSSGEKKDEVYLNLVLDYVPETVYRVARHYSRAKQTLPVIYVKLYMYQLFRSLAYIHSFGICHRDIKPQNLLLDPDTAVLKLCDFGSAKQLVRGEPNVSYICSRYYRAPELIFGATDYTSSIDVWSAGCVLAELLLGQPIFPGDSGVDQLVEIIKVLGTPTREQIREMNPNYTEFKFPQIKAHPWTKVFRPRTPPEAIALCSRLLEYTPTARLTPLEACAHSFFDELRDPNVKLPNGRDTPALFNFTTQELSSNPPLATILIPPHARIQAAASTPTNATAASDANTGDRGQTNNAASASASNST
inactive: [1] 0.09 | [2] -0.053 | [3] -0.032 | [4] -0.143 | [5] -0.015 | [6] -0.108 | [7] -0.043 | [8] 0.015 | [9] -0.013 | [10] 0.059 | [11] -0.003 | [12] 0.055 | [13] -0.04 | [14] 0.094 | [15] -0.115 | [16] 0.124 | [17] 0.055 | [18] -0.013 | [19] -0.024 | [20] -0.008

GPX4 (UniProt P36969)
inactive: [1] 0.014 | [2] 0.079 | [3] 0.011 | [4] -0.072 | [5] 0.055 | [6] 0.013 | [7] 0.023 | [8] -0.017 | [9] -0.039 | [10] 0.213 | [11] 0.003 | [12] 0.023 | [13] 0.036 | [14] -0.031 | [15] 0.015 | [16] 0.019 | [17] 0.05 | [18] 0.003 | [19] -0.046 | [20] 0.033

HP1BP3 (UniProt Q5SSJ5)
inactive: [1] 0.002 | [2] -0.121 | [3] -0.013 | [4] 0.163 | [5] -0.097 | [6] 0.039 | [7] -0.011 | [8] 0.121 | [9] 0.035 | [10] -0.079 | [11] 0.017 | [12] -0.082 | [13] 0.055 | [14] -0.008 | [15] 0.009 | [16] 0.125 | [17] -0.045 | [18] -0.087 | [19] 0.028 | [20] 0.026

HAT1 (UniProt O14929)
Sequence of UniProt O14929 (O14929 whole entry, looked up): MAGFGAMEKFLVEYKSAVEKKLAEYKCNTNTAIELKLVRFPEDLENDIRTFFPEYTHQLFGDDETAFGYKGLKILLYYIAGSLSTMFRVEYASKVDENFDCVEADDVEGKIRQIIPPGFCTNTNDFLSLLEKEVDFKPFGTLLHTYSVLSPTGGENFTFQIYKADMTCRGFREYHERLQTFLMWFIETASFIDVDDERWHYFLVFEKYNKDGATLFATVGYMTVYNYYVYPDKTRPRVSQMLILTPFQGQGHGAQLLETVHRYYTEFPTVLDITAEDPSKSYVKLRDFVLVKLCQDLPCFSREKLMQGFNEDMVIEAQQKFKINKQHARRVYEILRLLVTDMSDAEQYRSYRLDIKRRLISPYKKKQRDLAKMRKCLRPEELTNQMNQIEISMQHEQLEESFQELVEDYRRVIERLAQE
inactive: [1] -0.011 | [2] 0.013 | [3] 0.007 | [4] -0.225 | [5] -0.031 | [6] 0.019 | [7] 0.024 | [8] 0.033 | [9] -0.04 | [10] 0.135 | [11] -0.115 | [12] 0.017 | [13] 0.004 | [14] -0.035 | [15] -0.044 | [16] -0.025 | [17] 0.024 | [18] 0.006 | [19] 0.004 | [20] -0.033

FECH isoform 2 (UniProt P22830)
Sequence of UniProt P22830 (P22830 whole entry, looked up): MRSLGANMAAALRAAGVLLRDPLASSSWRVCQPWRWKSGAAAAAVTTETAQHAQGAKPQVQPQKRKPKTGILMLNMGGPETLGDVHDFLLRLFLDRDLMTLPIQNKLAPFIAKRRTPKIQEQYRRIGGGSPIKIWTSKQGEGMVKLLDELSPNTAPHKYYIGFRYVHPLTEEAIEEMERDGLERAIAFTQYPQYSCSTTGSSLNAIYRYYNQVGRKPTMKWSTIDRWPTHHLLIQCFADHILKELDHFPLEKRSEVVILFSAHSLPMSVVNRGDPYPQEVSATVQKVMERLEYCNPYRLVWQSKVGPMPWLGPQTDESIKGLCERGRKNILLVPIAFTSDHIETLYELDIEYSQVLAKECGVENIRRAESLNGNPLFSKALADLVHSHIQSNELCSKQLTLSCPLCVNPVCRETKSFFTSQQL
inactive: [1] 0.527 | [2] 0.021 | [3] 0.161 | [4] -0.12 | [5] 0.263 | [6] 0.178 | [7] 0.162 | [8] 0.029 | [9] 0.071 | [10] -0.37 | [11] 0.315 | [12] -0.125 | [13] 0.189 | [14] -0.04 | [15] 0.46 | [16] 0.134 | [17] 0.549 | [18] 0.248 | [19] 0.134 | [20] 0.034

GSK3A (UniProt P49840)
Sequence of UniProt P49840 (P49840 whole entry, looked up): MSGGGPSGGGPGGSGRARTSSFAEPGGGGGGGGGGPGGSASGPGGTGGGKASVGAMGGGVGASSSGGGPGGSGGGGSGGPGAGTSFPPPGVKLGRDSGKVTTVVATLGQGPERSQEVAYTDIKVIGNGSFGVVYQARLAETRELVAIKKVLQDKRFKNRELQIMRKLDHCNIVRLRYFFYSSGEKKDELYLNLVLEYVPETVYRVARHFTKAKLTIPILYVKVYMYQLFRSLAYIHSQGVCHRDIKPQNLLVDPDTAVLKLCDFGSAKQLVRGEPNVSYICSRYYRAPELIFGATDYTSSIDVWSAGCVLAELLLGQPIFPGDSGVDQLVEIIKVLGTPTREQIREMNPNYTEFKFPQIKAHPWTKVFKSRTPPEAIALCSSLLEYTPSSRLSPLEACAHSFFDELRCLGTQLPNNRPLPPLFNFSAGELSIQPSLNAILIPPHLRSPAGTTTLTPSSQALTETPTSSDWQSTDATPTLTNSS
inactive: [2] 0.129 | [3] 0.053 | [4] 0.015 | [5] 0.044 | [6] 0.201 | [7] -0.006 | [8] 0.015 | [9] -0.039 | [10] 0.072 | [11] -0.052 | [12] -0.027 | [13] -0.01 | [15] -0.024 | [17] -0.004 | [18] 0.011 | [19] -0.033 | [20] 0.038
active: [1] 0.322 | [14] 0.308 | [16] 0.383

HLTF (UniProt Q14527)
inactive: [1] -0.034 | [2] 0.045 | [3] -0.143 | [4] 0.006 | [5] -0.006 | [6] -0.078 | [7] -0.023 | [8] 0.063 | [9] -0.003 | [10] 0.006 | [11] -0.003 | [12] 0.017 | [13] 0.099 | [14] -0.193 | [15] -0.035 | [16] 0.015 | [17] -0.035 | [18] -0.01 | [19] 0.007 | [20] 0.051

HOOK3 (UniProt Q86VS8)
Sequence of UniProt Q86VS8 (Q86VS8 whole entry, looked up): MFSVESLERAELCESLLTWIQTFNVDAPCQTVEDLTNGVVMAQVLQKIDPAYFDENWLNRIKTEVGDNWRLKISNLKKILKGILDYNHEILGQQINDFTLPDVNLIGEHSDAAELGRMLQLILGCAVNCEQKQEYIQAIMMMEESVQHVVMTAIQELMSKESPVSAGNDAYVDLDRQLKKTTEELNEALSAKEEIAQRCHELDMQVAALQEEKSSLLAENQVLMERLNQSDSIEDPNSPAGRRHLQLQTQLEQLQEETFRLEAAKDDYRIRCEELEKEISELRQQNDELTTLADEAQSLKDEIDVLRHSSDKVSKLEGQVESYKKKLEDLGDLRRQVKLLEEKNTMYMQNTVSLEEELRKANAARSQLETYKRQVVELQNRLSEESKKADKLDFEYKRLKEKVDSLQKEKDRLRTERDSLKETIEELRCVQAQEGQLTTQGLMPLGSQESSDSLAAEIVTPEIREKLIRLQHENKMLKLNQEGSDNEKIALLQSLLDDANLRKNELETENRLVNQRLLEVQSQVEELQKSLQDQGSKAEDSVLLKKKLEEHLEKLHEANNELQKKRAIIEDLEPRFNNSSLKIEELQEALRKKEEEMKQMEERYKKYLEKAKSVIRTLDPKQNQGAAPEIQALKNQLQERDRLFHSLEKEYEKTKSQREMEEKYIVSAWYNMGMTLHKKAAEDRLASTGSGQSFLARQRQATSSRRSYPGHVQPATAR
inactive: [1] -0.042 | [2] -0.123 | [3] -0.05 | [4] 0.036 | [5] 0.05 | [6] -0.067 | [7] 0.037 | [8] 0.033 | [9] 0.019 | [10] -0.199 | [11] -0.047 | [12] 0.029 | [13] -0.088 | [14] -0.078 | [15] -0.07 | [16] 0.009 | [17] 0.002 | [18] -0.027 | [19] -0.001 | [20] -0.024
